Assay results as given in the OligoGym collection.

molecular target: C17orf89; test: pooled miR-30 sensor sort-seq; sequence = guide strand; conditions: shRNA
Further: reference of the scale not given here.

Sequence | sensor-assay potency score (higher = more potent)
TTACTCAGGCGGCCGCCCGGGG | -1.34
AAGTCCTTACTCAGGCGGCCGC | -1.52
TCGCACGCGGCCCCACACCGCT | -1.58
TCGAACTCCCGCGCGCAGAAGT | -1.83
CAGAAGTCCTTACTCAGGCGGC | -1.6
TTCTTGGCCGCAGCGGCGAAGC | -1.54
AGGGCCTCGAACTCCCGCGCGC | -1.88
TCCCGCGCGCAGAAGTCCTTAC | -1.42
TCTTCTTGGCCGCAGCGGCGAA | -1.65
TTGGCCGCAGCGGCGAAGCAGC | -1.67
AGGCCTGCACGCACCTGCCGTA | -1.48
TACGCCGCGGCCTCGGCCCCGC | -1.68

molecular target: C18orf34; test: as above; conditions: shRNA

Sequence | sensor-assay potency score (higher = more potent)
TAGTTTTTTCTGAAGCACCATT | -0.995
TTGTCGAGACTTCTGATTCTTT | -0.716
TTCATCTTCTAGTTGAAGCAGA | -0.375
TTTTTTATTGTCTTCCGTCAGT | -0.408
TAATTCTATAACATCACTCAAA | -0.981
TTTCATCTCTCTTTTCTCCTGG | 0.616
TACACTGTTATCTGAACTGTGT | 0.065
TTGAAGTTCCTGATTCTGCTTA | 0.774
TTGTCTTACTTTTAGTTGCTTC | -0.608
TATTCTTTCTTGATCTCTGTTG | -0.0146
TTTTGTTGACACAAGGTGCTGG | 0.854
TTCTTCATTAACTTTTCTGTGT | 0.0915

molecular target: C18orf56; test: as above; conditions: shRNA

Sequence | sensor-assay potency score (higher = more potent)
TCGGTATTCGGCATGCAGGCGC | -0.876
TTAGTCCTAACCTCAATCCTGC | -0.842
TATCTCTTCATCTGGGACCTGG | -0.00491
TTAGGGACGTGACTGGCGCGGG | -1.11
TATTTTGATCATTGCTGCCTTT | -0.437
TAGTCCTAACCTCAATCCTGCC | -1.52
TTTAGTCCTAACCTCAATCCTG | -0.687
TTAGTATTTTGATCATTGCTGC | -0.0513
TCTAATGCATCCTATATCCAGT | -0.446
ATGCAGGCGCGCTACAGCCTGA | -1.57
ACACACAGCAGCGACAGCCGGG | -1
TAGAATTATCTCTTCATCTGGG | 0.794

molecular target: C19orf26; test: as above; conditions: shRNA

Sequence | sensor-assay potency score (higher = more potent)
TTGCAGAGGAGCAGGACGCCAG | -1.16
TTCCACTTCTTGACCTTGAAAT | -1.35
TCCGTCAGTGTGTACCGGCGAC | -0.95
